In the library only some 4.6% were active in any assay of this set; here they are far more common.
KKLEB tox: CF airway cell cytotoxicity counter-screen; KKLEB CF airway cells viability, ATPlite luminescence, overnight; stronger effect = lower value; cells stimulated with P. aeruginosa culture filtrate; activity change (cytotoxicity), % at 5 µM; 0.36% of 360,000 active; AID 602141;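 active = corrected activity change at or below -50% at 5 µM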
Peg3 prom inh-1: inhibitors of Peg3 promoter. inhibition, % at 20 µM. HeLa PEG-Prom luciferase reporter, luminescence, overnight. AID 588405. 1.7% of 360,000 active;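 active = inhibition of at least 50% at 20 µM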
CF NFkB inh: blocks PAF-induced NF-kB reporter in cystic fibrosis cells. KKLEB NF-kB-GFP reporter, GFP fluorescence overnight. inhibition, % at 5 µM. 0.86% of 360,000 active. AID 588850;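 active = at least 50% inhibition at 5 µM, scaled per plate between neutral and stimulator controls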;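 also: PAF is a Pseudomonas aeruginosa culture filtrate used as stimulus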
Mdm2 MdmX PPI: disrupts the human Mdm2-MdmX interaction. inhibition, % at 8 µM. 3% of 330,000 active. O15151+Q00987. SaOS-2 split-luciferase Mdm2/MdmX complementation, luminescence;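 active = inhibition of at least 50% at 8 µM in the primary screen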
HIF-2a inh: inhibitors of HIF-2a | 786-0 RCC cells HIF-2a reporter, luciferase luminescence, overnight | 0.72% of 360,000 active | inhibition, % at 18.8 µM | AID 624352;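 active = inhibition of the luminescence signal of 40% or more relative to plate controls, in a single-dose primary screen at 18.75 µM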
ABHD5-PLIN5 inh: ABHD5-PLIN5 protein interaction inhibition; Q00G26+Q8WTS1; Split G. princeps luciferase complementation, luminescence, 4 h; inhibition, % at 4 µM; 0.78% of 360,000 active;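 active = inhibition above the mean inhibition across every tested compound plus 3 SD, cut at about 22% in these data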
Target sequence (Q00G26 whole entry, looked up): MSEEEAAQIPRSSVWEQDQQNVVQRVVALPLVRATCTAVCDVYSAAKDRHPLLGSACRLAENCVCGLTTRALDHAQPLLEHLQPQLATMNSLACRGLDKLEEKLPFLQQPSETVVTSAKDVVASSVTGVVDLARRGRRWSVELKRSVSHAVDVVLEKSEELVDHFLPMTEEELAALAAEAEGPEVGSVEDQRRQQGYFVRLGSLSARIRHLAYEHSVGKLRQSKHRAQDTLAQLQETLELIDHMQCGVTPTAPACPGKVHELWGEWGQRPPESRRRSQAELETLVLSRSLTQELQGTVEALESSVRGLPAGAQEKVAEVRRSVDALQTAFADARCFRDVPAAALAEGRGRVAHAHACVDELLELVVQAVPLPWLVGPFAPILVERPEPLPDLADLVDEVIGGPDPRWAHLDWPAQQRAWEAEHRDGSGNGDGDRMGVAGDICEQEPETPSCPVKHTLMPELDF
Target sequence (Q8WTS1 whole entry, looked up): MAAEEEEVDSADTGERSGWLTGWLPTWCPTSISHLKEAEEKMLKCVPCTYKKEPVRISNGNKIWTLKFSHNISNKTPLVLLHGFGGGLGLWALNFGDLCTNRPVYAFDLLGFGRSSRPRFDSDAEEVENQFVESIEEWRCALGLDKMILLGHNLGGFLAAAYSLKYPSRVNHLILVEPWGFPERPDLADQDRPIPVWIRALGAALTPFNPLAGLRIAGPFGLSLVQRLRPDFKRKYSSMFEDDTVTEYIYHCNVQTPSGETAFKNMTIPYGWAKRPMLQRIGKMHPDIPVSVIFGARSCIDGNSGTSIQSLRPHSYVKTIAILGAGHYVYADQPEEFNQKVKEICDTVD
Mdm2 MdmX conf-1: human Mdm2/MdmX binding inhibition, confirmed; shares compounds with Mdm2 MdmX PPI; luminescent assay; AID 489028; inhibition, % at 8 µM; 55% of 10,000 active
FLuc counter: counter-screen for Mdm2/MdmX inhibitors: full-length luciferase. shares compounds with Mdm2 MdmX PPI. SaOS-2 full-length luciferase counterscreen, luminescence. inhibition, % at 8 µM. 77% of 6,200 active;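 active = mean inhibition at 8 µM reaching about 37%, which flags the compound as non-specific, limit read from the data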;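 also: p53-null SaOS-2 cells with luciferase driven by a doxycycline-inducible promoter; compound on cells about two nights before reading with doxycycline added after day one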
Peg3 prom inh-2: Peg3 promoter inhibition confirmation; shares compounds with Peg3 prom inh-1; HeLa PEG-Prom luciferase reporter, luminescence, overnight; inhibition, % at 20 µM; 84% of 1,300 active; AID 602417;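 active = at 20 µM dose, 40% or more inhibition averaged across four replicates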
CF NFkB conf: CF NF-kB inhibition confirmation, single concentration; 64% of 1,300 active; inhibition, % at 5 µM; shares compounds with CF NFkB inh; KKLEB CF airway cells, PAF-induced NF-kB-GFP fluorescence, overnight;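 also: stimulus PAF is a Pseudomonas aeruginosa filtrate and not platelet activating factor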
ABHD5-PLIN5 conf: ABHD5-PLIN5 interaction inhibition, confirmed | inhibition, % at 4 µM | 67% of 2,200 active | shares compounds with ABHD5-PLIN5 inh | AID 651612 | biochemical ABHD5-PLIN5 interaction, luminescence; in the data active = inhibition above about 23%
HNF4 counter: HNF4 split-luciferase signal hit, counter-screen | shares compounds with ABHD5-PLIN5 inh | HNF4 dimerization, luminescence, biochemical | inhibition, % at 4 µM | 77% of 2,200 active;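 active = mean inhibition across replicate wells exceeding the computed hit threshold, cut at about 13% in these data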;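 also: light from luciferase halves that rejoin when HNF4 fusion proteins dimerize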
Mdm2 MdmX conf-2: confirmation of inhibitors of human Mdm2/MdmX interaction, set 2 | shares compounds with HIF-2a inh | SaOS-2 split-luciferase Mdm2/MdmX complementation, luminescence | inhibition, % at 8 µM | 99% of 740 active | AID 504601;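 active = mean inhibition of the luminescence signal across two replicates at or above 26 percent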
HIF-2a inh conf: confirmation of HIF-2a inhibitors; shares compounds with HIF-2a inh; 786-0 RCC cells, HIF-2a luciferase reporter luminescence, overnight; inhibition, % at 18.8 µM; 56% of 1,800 active; AID 651580;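 active = mean inhibition across four replicates of at least 40 percent at the single tested concentration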
HIF-1a counter: inhibits HIF-1a reporter, a counter-screen for HIF-2a inhibitors | MiaPaCa-2 HIF-1a luciferase reporter, desferoxamine, overnight | 72% of 1,800 active | inhibition, % at 18.8 µM | AID 651589 | shares compounds with HIF-2a inh;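 active = mean inhibition of the reporter signal across four replicates at the single tested dose of 50% or more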
Numbers stand for hits. Rule as the data show it, unless noted: active = inhibition above about 40%; inactive = the rest.

`COC(=O)c1cc(=O)n(Cc2ccco2)c(=Nc2ccc(F)cc2)s1` gave KKLEB tox inactive, Peg3 prom inh-1 82, CF NFkB inh inactive, Mdm2 MdmX PPI 58, HIF-2a inh 49, ABHD5-PLIN5 inh 31, Mdm2 MdmX conf-1 inactive, Peg3 prom inh-2 84, ABHD5-PLIN5 conf 65, HNF4 counter 44, HIF-2a inh conf 60 and HIF-1a counter 97.
Screening CCN1/C(=C\c2ccc3cc(C)ccc3[n+]2CC)Sc2cc(C)c(C)cc21 returned KKLEB tox inactive, Peg3 prom inh-1 inactive, CF NFkB inh inactive, HIF-2a inh inactive and ABHD5-PLIN5 inh inactive.
Screening Cc1cc(C(=O)COC(=O)c2ccccc2O)c(C)n1CC1CCCO1 (stereo not drawn) returned KKLEB tox inactive, Peg3 prom inh-1 85, CF NFkB inh inactive, Mdm2 MdmX PPI 94, HIF-2a inh 90, ABHD5-PLIN5 inh inactive, Mdm2 MdmX conf-1 97, FLuc counter inactive, Peg3 prom inh-2 92, HIF-2a inh conf 95 and HIF-1a counter 98.
COC(=O)c1ccc(CNCC(O)COc2ccc(-c3ccccc3)cc2)cc1 (stereo not drawn) was read as KKLEB tox inactive, Peg3 prom inh-1 inactive, CF NFkB inh inactive, Mdm2 MdmX PPI inactive, HIF-2a inh inactive and ABHD5-PLIN5 inh inactive.
`CC(C)Nc1ccc(Nc2ccnc3cc4ccccc4cc23)cc1` gave KKLEB tox inactive, Peg3 prom inh-1 108, CF NFkB inh inactive, Mdm2 MdmX PPI 95, HIF-2a inh 55, ABHD5-PLIN5 inh inactive, Mdm2 MdmX conf-1 100, FLuc counter 51 and Mdm2 MdmX conf-2 103.
`COC(=O)c1c(NC(=O)c2ccc([N+](=O)[O-])o2)sc2c1CCN(C(C)C)C2` gave KKLEB tox inactive, Peg3 prom inh-1 94, CF NFkB inh 75, Mdm2 MdmX PPI 97, HIF-2a inh inactive, ABHD5-PLIN5 inh inactive, Mdm2 MdmX conf-1 98, FLuc counter 48, Peg3 prom inh-2 69 and Mdm2 MdmX conf-2 84.
Screening Cc1cc(C(=O)N/N=C/c2ccc([N+](=O)[O-])o2)c(C)o1 returned KKLEB tox inactive, Peg3 prom inh-1 inactive, CF NFkB inh inactive, Mdm2 MdmX PPI inactive, HIF-2a inh inactive and ABHD5-PLIN5 inh inactive.
Screening CCN1C(=C(C#N)C#N)C=Cc2cc(C)ccc21 returned KKLEB tox inactive, Peg3 prom inh-1 inactive, CF NFkB inh inactive, Mdm2 MdmX PPI inactive, HIF-2a inh inactive and ABHD5-PLIN5 inh inactive.
Screening CCOC(=O)CNC(=O)CSc1nnc(NC(=O)c2ccc(C)cc2)s1 returned KKLEB tox inactive, Peg3 prom inh-1 inactive, CF NFkB inh inactive, Mdm2 MdmX PPI 54, HIF-2a inh 45, ABHD5-PLIN5 inh inactive, Mdm2 MdmX conf-1 41, FLuc counter 68, HIF-2a inh conf 65 and HIF-1a counter inactive.
Screening CC(=O)c1ccccc1NC(=O)COC(=O)CN1C(=O)C2CCCCC2C1=O (stereo not drawn) returned KKLEB tox inactive, Peg3 prom inh-1 inactive, CF NFkB inh inactive, Mdm2 MdmX PPI inactive, HIF-2a inh inactive and ABHD5-PLIN5 inh inactive.
For O=C(N/N=C/c1ccncc1)c1cccc([N+](=O)[O-])c1 the results were Mdm2 MdmX PPI inactive.
`CC1CNC(=S)N(c2ccc(F)cc2)C1=O` (stereo not drawn) gave KKLEB tox inactive, Peg3 prom inh-1 inactive, CF NFkB inh inactive, HIF-2a inh inactive and ABHD5-PLIN5 inh inactive.
COCCN(C(=O)c1snc(C(N)=O)c1N)C(C(=O)NC1CCCCC1)c1ccc(OC)c(OC)c1 (stereo not drawn) was read as KKLEB tox inactive, Peg3 prom inh-1 inactive, CF NFkB inh inactive, Mdm2 MdmX PPI inactive, HIF-2a inh inactive and ABHD5-PLIN5 inh inactive.
Cc1cc(NC(=O)CSc2nc(C(C)C)nc3ccccc23)no1 was read as KKLEB tox inactive, Peg3 prom inh-1 inactive, CF NFkB inh inactive, Mdm2 MdmX PPI inactive, HIF-2a inh inactive and ABHD5-PLIN5 inh inactive.
`C=C(C(=O)c1ccccc1)C(c1ccccc1)C(C)C(=O)c1ccccc1` (stereo not drawn) gave KKLEB tox inactive, Peg3 prom inh-1 inactive, CF NFkB inh inactive, Mdm2 MdmX PPI 92.1, HIF-2a inh 80.7, ABHD5-PLIN5 inh inactive, Mdm2 MdmX conf-1 62.5, FLuc counter 44.0, HIF-2a inh conf 44.9 and HIF-1a counter 96.0.
For O=C(Nc1cccc(C(=O)O)c1)Nc1ccc2c(c1)OCO2 the results were KKLEB tox inactive, Peg3 prom inh-1 84, CF NFkB inh inactive, Mdm2 MdmX PPI 54, HIF-2a inh 83, ABHD5-PLIN5 inh inactive, Mdm2 MdmX conf-1 63, FLuc counter 50, Peg3 prom inh-2 74 and Mdm2 MdmX conf-2 64.
`CC#CC[N+](C)(C)CCCCCCCCCCCC` gave KKLEB tox inactive, Peg3 prom inh-1 59, CF NFkB inh inactive, Mdm2 MdmX PPI 87, HIF-2a inh 52, ABHD5-PLIN5 inh 27, Mdm2 MdmX conf-1 64, FLuc counter inactive, ABHD5-PLIN5 conf inactive, HNF4 counter inactive, HIF-2a inh conf inactive and HIF-1a counter 72.
